# Screening results: PubChem, National Center for Advancing Translational Sciences (NCATS)
# Shown are actives, neighbours in structure and some others; about 19% of the full set was active somewhere.
# TDP1 cell CPT – DT40-hTDP1 cell growth loss with CPT; chicken DT40 Tdp1-/-;hTDP1 cells + 20 nM CPT, ATP luminescence, 48 h; Potency, µM (doses to about 46.2 µM), inactives show at the top dose activity change, negative = growth inhibition, actives largely listed as inhibitors; hit rate 12% among 420,000; AID 686979; further: potency means the concentration at half of the fitted maximal effect; nearly all actives have a fitted effect of over 55% in size
#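 Chicken DT40 Tdp1-/- cells stably complemented with human TDP1 were seeded at 400 cells/well in medium containing 20 nM camptothecin, exposed to pin-transferred compounds, and grown at 37 °C for at least 48 hr. Viability was read as ATP luminescence.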
# DT40 TDP1 no CPT – qHTS for Inhibitors of human tyrosyl-DNA phosphodiesterase 1 (TDP1): qHTS in cells in absence of CPT; DT40 Tdp1-/- hTDP1 cells, no CPT, ATP luminescence, 48 h; Potency, µM (top dose mostly 46.2 µM), for inactives: at the highest dose activity change, negative = growth inhibition, most hits filed as inhibitors; hit rate 15% among 420,000; AID 686978, 2013; further: potency means the concentration at half of the fitted maximal effect; nearly all actives have a fitted effect of over 55% in size
#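 Chicken DT40 Tdp1-/- cells stably complemented with human TDP1 were seeded at 400 cells/well with DMSO in place of 20 nM camptothecin. After compound pinning, cells grew at least 48 hr at 37 °C; viability read by CellTiter-Glo luminescence.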
# Giardia killer – Giardia lamblia killing | activity change, % at 7.66 µM, hits read low | Giardia lamblia trophozoite viability | hit rate 0.15% among 340,000 | AID 540267; in the data active means activity change below about -80%; inconclusive means between about -30% and that limit;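 further: parasites exposed to compound for two days anaerobically before the ATP read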
#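 Luminescence from cellular ATP indicates surviving trophozoites (100 cells/well) following 48 hrs anaerobic compound treatment at 37 deg C; signal develops 15-30 min at room temperature.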
# ELG1 DNA repair – blocks ELG1-dependent DNA repair in HEK293T cells. AID 504467. hit rate 2.3% among 330,000. HEK293T ELG1-luciferase reporter, luminescence, 16 h; DNA damage induced by 5-fluorouridine. Potency, µM (doses to about 46.1 µM), for inactives: top-dose activity change, negative = inhibition, hits mostly inhibitors; further: potency means the concentration at half of the fitted maximal effect; nearly all actives have a fitted effect of over 55% in size
#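 Step one: seed 2,000 cells per well. Step two: pin-transfer compound or DMSO alongside 5-fluorouridine. Step three: incubate 16 hr, 37 °C, 5% CO2. Step four: add ONE-Glo, wait 30 min, read luminescence.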
# TDP1 inh – blocks human tyrosyl-DNA phosphodiesterase 1; AID 485290; hit rate 0.28% among 350,000; recombinant TDP1, AlphaScreen DNA substrate cleavage; Potency, µM (titrated, usually from 130 µM), for the others: at the highest dose activity change, negative = inhibition, most hits filed as inhibitors; Q9NUW8; further: potency means the concentration at half of the fitted maximal effect; nearly all actives have a fitted effect of over 40% in size
# Target sequence (Q9NUW8 whole entry, looked up): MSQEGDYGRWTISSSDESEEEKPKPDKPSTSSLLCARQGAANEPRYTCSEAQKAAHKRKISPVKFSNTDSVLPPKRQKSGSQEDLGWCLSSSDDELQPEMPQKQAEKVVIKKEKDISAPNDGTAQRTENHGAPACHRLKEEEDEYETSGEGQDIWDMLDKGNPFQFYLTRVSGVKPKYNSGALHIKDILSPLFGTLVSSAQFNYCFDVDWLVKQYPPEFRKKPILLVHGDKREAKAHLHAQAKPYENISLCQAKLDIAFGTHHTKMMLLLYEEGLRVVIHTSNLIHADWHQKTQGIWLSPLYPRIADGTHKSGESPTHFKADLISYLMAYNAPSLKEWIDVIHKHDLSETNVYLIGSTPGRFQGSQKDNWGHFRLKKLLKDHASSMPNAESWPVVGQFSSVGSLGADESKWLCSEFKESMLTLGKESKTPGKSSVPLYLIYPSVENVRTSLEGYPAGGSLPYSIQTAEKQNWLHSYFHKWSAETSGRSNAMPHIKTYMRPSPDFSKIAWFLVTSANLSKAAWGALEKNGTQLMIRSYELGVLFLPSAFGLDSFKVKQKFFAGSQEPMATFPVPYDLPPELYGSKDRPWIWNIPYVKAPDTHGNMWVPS
#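 Recombinant E. coli-expressed Tdp1 (1 nM) preincubated with compound 15 min at RT, then 5'-biotin/3'-phosphotyrosine-FITC DNA substrate (15 nM) added for 5 min. AlphaScreen beads (10 ug/ml) added, 10 min RT; tyrosine-FITC cleavage read as signal loss.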
# IL1B secr inh – blocks inflammasome-driven IL-1 beta release; hit rate 4.7% among 360,000; THP-1 LPS/ATP IL-1B secretion, AlphaLISA, 16 h; active compounds read low; activity change, % at 57.5 µM; AID 743279; in the data active means activity change below about -50%; inconclusive means mostly about -30% to -49%
#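 THP-1 cells pretreated 1 hr with compounds (up to 57.5 uM final), then stimulated with LPS (250 ng/mL final) plus ATP (1.25 mM final); secreted IL-1B measured by AlphaLISA after 16 hr, decreased signal indicating inhibition.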
# Starred values were filed as active, the others as inactive; ? = inconclusive; . = no result given; ! = not confirmed by another sample; [ ] = another dose, or the depositor's remark. Unless noted, the call rests on the fitted dose curve; in most records, active means well fitted curve in the direction sought with a large enough effect; inconclusive means small, poorly fitted or top-dose-only effect, or another doubt; inactive means no such curve, though single readings can be large; an effect the other way counts as inactive or inconclusive. On the % scale 0 is the no-effect control and ±100 the full control effect.
SMILES,TDP1 cell CPT,DT40 TDP1 no CPT,Giardia killer,ELG1 DNA repair,TDP1 inh,IL1B secr inh
c1ccc(C[C@@H](c2ccccc2)N2CCCCC2)cc1,?,?,.,.,14%[56.1 µM],.
c1ccc2c(c1)Sc1ccccc1N2C[C@@H]1CN2CCC1CC2,-5%,-3%,.,.,.,.
Cc1cc(OCC(=O)OC(C)(C)C)c2c3c(c(=O)oc2c1)CCC3,-23%,-25%,0,17%,5%,32
S=P(NCCSCc1ccccc1)(N1CC1)N1CC1,3.7µM*,7.3µM*,5,.,.,-21
COC(=O)C1=C(c2ccc(F)cc2OCc2ccccc2)C[C@@H]2CC[C@H]1N2C(=O)NCc1ccc(C(F)(F)F)cc1,23µM*,?,0,?,1%,-52*
CCN(CCCl)Cc1ccccc1Br,16µM*,?,8,.,5%[56.1 µM],20
CCOc1cc(C2NCc3ccccc3-n3cccc32)ccc1O (stereo not given),23µM*,?,-6,-9%,4%,-57*
CNCCc1ccc(OC)c(OC)c1,-27%,-18%,-4,5%,.,-19
CNC(C)[C@H](O)c1ccccc1 (stereo not given in full),-5%,-11%,.,.,6%[56.1 µM],.
CN(C)S(=O)(=O)c1ccc(C(=O)NCCSc2c(-c3ccccc3)[nH]c3ccccc23)cc1,6.5µM*,6.5µM*,.,.,3%,.
O=[N+]([O-])/C=C/c1ccccc1,.,.,.,.,8%,.
COC(=O)c1c(-c2ccc(Cl)cc2)noc1N1CCN(c2ccc(C(C)=O)cc2)CC1,?,21µM*,.,.,8%,.
CCN1C[C@]2(COC(=O)c3ccccc3N3C(=O)C[C@H](C)C3=O)CC[C@H](OC)[C@@]34[C@@H]5C[C@H]6[C@H](OC)[C@H]5[C@](O)(C[C@@H]6OC)[C@@](O)([C@@H](OC)[C@@H]23)[C@@H]14,12%,-7%,.,.,14%[56.1 µM],.
COc1ccc(NC(=O)CCc2nc(C3=CCN(Cc4cccc(C)c4)CC3)no2)c(OC)c1,16µM*,12µM*,.,.,5%,.
CC(C)c1ccc(NC(=O)Cn2c(=O)oc3cc(S(=O)(=O)N4CCCC4)ccc32)cc1,9.2µM*,?,.,.,5%,.
CCOC(=O)[C@]12Cc3ccsc3[C@H]1N(Cc1ccccc1)C(=O)c1ccccc12,?,18µM*,-2,.,.,-29
COC(=O)C1=C(c2ccc(OC(F)(F)F)cc2)C[C@@H]2CC[C@H]1N2C(=O)N1CCCC1,1.8µM*,1.8µM*,18,?,1%,-1
CCCc1ccc(OCC(=O)Nc2ccc(Cl)cc2C(=O)c2ccccc2)cc1,-19%,-20%,.,.,0%[12.3 µM],.
O=C(NN1C(=O)C2C3C=CC(C4CC34)C2C1=O)c1cccc(Br)c1 (stereo not given),-25%,?,-28,0%,1%,0
Cc1cc(C)cc(Oc2nc3ccccn3c(=O)c2/C=C(\C#N)c2nc3ccccc3s2)c1,?,9.2µM*,.,.,3%,.
CC[C@H](OC(C)=O)C(C[C@H](C)N(C)C)(c1ccccc1)c1ccccc1,?,23µM*,6,-5%,7%,.
C=CCn1c(O)c(/C(CC)=N/NC(=S)Nc2ccccc2)c(=O)[nH]c1=O,9%,-1%,8,?,40µM*,8
COc1ccc(-n2nnnc2C(c2ccnc3ccccc23)N2CCC(n3c(=O)[nH]c4ccccc43)CC2)cc1 (stereo not given),?,?,.,.,.,-29
CN1CC(C(=O)c2ccc(Cl)cc2)C(c2ccc(N(C)C)cc2)C1 (stereo not given),21µM*,?,13,8%,5%,?
Cn1c(=O)c2c(-c3ccccc3)n3c(c2n(C)c1=O)C(c1ccco1)Nc1ccccc1-3 (stereo not given),?,?,.,.,0%,.
SMILES,TDP1 cell CPT,DT40 TDP1 no CPT,Giardia killer,ELG1 DNA repair,TDP1 inh,IL1B secr inh
CCn1c(N)c(C(=O)NC)sc1=S,18µM*,16µM*,7,-6%,7%,-20
CN(C(=O)COc1nc2ccccc2s1)c1ccccc1,.,.,.,.,2%,.
O=c1oc2ccccc2c(O)c1[C@H]1c2ccc(O)cc2Oc2c1c(=O)oc1ccccc21,?,23µM*,4,?,-12%,-92*
Cc1ccc(N2C(=O)NC(=O)/C(=C/c3cnn(-c4ccc(C)cc4)c3)C2=O)cc1,16µM*,18µM*,5,25%,-5%,-10
COc1cccc(CCNCc2cccc(C(F)(F)F)c2)c1,-1%,?,-17,-6%,-8%,-136*
COc1cc(C[C@@H](C)N)c(OC)cc1I,?,?,-6,?,-5%[56.1 µM],-64*
CCCCc1nn2c(=O)cc(COC(=O)Cc3ccccc3)nc2s1,-22%,0%,.,.,12%,.
CCCCCCOc1ccc(CN2CCN(C)CC2)cc1,18µM*,18µM*,4,?,4%,?
C[C@H](CO)N1C[C@H](C)[C@@H](CN(C)C(=O)NC2CCCCC2)Oc2c(cccc2N(C)C)C1=O,?,?,-22,17%,1%,-1
COc1ccc(CC2c3cc(OC)c(OC)cc3CCN2C)cc1OC (stereo not given),18µM*!,23µM*!,9,-7%,2%,-15
COC(=O)c1ccc(N2C(=O)CC(N3CCC(O)(c4ccc(Br)cc4)CC3)C2=O)cc1 (stereo not given),?,-16%,9,-8%,3%,18
CC(C)c1ccc2oc(-c3ccc(NC(=O)c4cc5ccccc5o4)cc3)nc2c1,-18%,?,.,.,5%[12.3 µM],.
c1ccc(CN2Cc3ccccc3-n3nncc3C2)cc1,-5%,?,.,.,.,13
CC(C)NC(=O)N1CCCC2(CCN(C(=O)Oc3ccccc3)CC2)C1,-21%,?,.,.,.,.
CCOc1ccccc1NC(=O)NCc1ccc2c(c1)CCN2C(=O)c1ccccc1,23µM*,16µM*,.,.,8%,.
